“And” between values parts separate entries of the source, which are not always exact repeats. Equal values may be shown once. Records with an inconclusive call do not appear. Entries that show only a call come without a potency. A structure can be active in one record and inactive in another. The source made the active and inactive calls. The call rests on the fitted dose curve; in most records, active means well fitted curve in the direction sought with a large enough effect in the repeat runs; inconclusive means weak or mixed curves; inactive means no such curve, though single readings can be large; an effect the other way counts as inactive or inconclusive.
Biological target: Aromatase (Homo sapiens) (UniProt P11511)
Sequence (P11511 whole entry, looked up): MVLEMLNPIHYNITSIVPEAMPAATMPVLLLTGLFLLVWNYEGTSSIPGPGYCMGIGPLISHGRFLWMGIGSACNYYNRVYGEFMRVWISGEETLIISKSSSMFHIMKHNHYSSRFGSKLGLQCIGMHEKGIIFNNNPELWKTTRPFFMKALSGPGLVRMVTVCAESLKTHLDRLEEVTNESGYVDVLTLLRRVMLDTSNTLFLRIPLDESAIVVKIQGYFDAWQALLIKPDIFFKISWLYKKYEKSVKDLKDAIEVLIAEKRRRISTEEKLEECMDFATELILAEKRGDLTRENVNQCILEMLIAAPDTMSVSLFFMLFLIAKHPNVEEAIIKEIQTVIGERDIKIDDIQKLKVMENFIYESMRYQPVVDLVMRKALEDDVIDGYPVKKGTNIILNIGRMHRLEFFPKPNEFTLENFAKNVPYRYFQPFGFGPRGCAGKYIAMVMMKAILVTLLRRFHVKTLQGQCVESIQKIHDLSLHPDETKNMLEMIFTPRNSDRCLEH
Experiment: qHTS assay to identify aromatase inhibitors (AID 743083); further: nearly all actives have a fitted effect of over 55% in size
Settings: MCF-7 aro ERE, testosterone-driven ERE luciferase, 24 h; series mostly up to 70.3 µM
Potency means the concentration at half of the fitted maximal effect.

Row | SMILES | Potency
1 | CC1=C(/C=C/C(C)=C/C=C/C(C)=C/CO)C(C)(C)CCC1 | inactive and 28.8 µM (active)
2 | O=C1N=C(O)CN1/N=C/c1ccc(-c2ccc([N+](=O)[O-])cc2)o1 | inactive
3 | OCC#CCO | inactive
4 | CCOC(=O)/C=C\C(=O)OCC | inactive
5 | CC1CC(OC(=O)c2ccccc2O)CC(C)(C)C1 (stereo not drawn) | inactive
6 | CCCCCC/C=C/CCCCCCCC(=O)O | inactive
7 | CCCCC/C=C\C/C=C\CCCCCCCC(=O)OC | inactive
8 | CCCCCCOC(C)=O | inactive
9 | S=c1nc[nH]c2nc[nH]c12 | inactive
10 | CC(C)(C)C1CCC(O)CC1 (stereo not drawn) | inactive
11 | CCCCCCCCCC(=O)O | inactive
12 | NCc1cccc(CN)c1 | inactive
13 | OCC1CCCO1 (stereo not drawn) | inactive
14 | CCOC(=O)C1OC1c1ccccc1 (stereo not drawn) | inactive
15 | C=C(C)C(=O)OCCC[Si](OC)(OC)OC | inactive
16 | CC1=CC[C@H]2C[C@@H]1C2(C)C | inactive

Row | SMILES | Potency
17 | C/C=C(C)/C=C/C=C(C)C | inactive
18 | C=C1CC[C@H](O)CC1=C/C=C1\CCC[C@]2(C)[C@@H]([C@H](C)/C=C/[C@H](C)C(C)C)CC[C@@H]12 | inactive and 61.1 µM (active)
19 | CCCCC(CC)C(=O)OCCOCCOCCOC(=O)C(CC)CCCC (stereo not drawn) | inactive
20 | C=C(C)C(=O)OCC(CC)(COC(=O)C(=C)C)COC(=O)C(=C)C | inactive
21 | Oc1ccc2ccccc2c1 | inactive
22 | C[C@@H]1O[C@@H](OC[C@H]2O[C@@H](Oc3c(-c4ccc(O)c(O)c4)oc4cc(O)cc(O)c4c3=O)[C@H](O)[C@@H](O)[C@@H]2O)[C@H](O)[C@H](O)[C@H]1O | inactive
23 | O=C(c1cc(O)c(O)c(O)c1)c1ccc(O)c(O)c1O | inactive
24 | Oc1ccc(OCc2ccccc2)cc1 | inactive
25 | CC(C)(C)C(=O)C1C(=O)c2ccccc2C1=O | inactive
26 | Nc1nc2ncc(CNc3ccc(C(=O)N[C@@H](CCC(=O)O)C(=O)O)cc3)nc2c(=O)[nH]1 | inactive
27 | CCCCCCCCCCCCN | 61.1 µM (active)
28 | O=C1O[C@H](CO)[C@@H](O)[C@H](O)[C@H]1O | inactive
29 | O=c1c(-c2ccc(O)cc2)coc2cc(O)ccc12 | inactive
30 | Oc1c(Cl)cc(Cl)c(Cl)c1Cl | inactive
31 | CCC(=O)O | inactive

Tested on: not listed separately
Experiment: qHTS assay to identify aromatase inhibitors - cell viability counter screen (AID 743084);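 further: cells stimulated with testosterone during compound exposure; nearly all actives have a fitted effect of over 55% in size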
Settings: MCF-7 aro ERE viability, CellTiter-Fluor, 24 h; series mostly up to 70.3 µM

Row | SMILES | Potency
32 | CC1=C(/C=C/C(C)=C/C=C/C(C)=C/CO)C(C)(C)CCC1 | inactive and 72.3 µM (active)
33 | O=C1N=C(O)CN1/N=C/c1ccc(-c2ccc([N+](=O)[O-])cc2)o1 | inactive
34 | OCC#CCO | inactive
35 | CCOC(=O)/C=C\C(=O)OCC | inactive
36 | CC1CC(OC(=O)c2ccccc2O)CC(C)(C)C1 (stereo not drawn) | inactive
37 | CCCCCC/C=C/CCCCCCCC(=O)O | inactive
38 | CCCCC/C=C\C/C=C\CCCCCCCC(=O)OC | inactive
39 | CCCCCCOC(C)=O | inactive
40 | S=c1nc[nH]c2nc[nH]c12 | inactive
41 | CC(C)(C)C1CCC(O)CC1 (stereo not drawn) | inactive
42 | CCCCCCCCCC(=O)O | inactive
43 | NCc1cccc(CN)c1 | inactive
44 | CC(C)n1c(/C=C/[C@@H](O)C[C@@H](O)CC(=O)O)c(-c2ccc(F)cc2)c2ccccc21 | inactive
45 | OCC1CCCO1 (stereo not drawn) | inactive
46 | CCOC(=O)C1OC1c1ccccc1 (stereo not drawn) | inactive
47 | C=C(C)C(=O)OCCC[Si](OC)(OC)OC | inactive

Row | SMILES | Potency
48 | O=[N+]([O-])c1cc(N(CCO)CCO)ccc1NCCO | 48.5 µM (active) and 61.1 µM (active)
49 | CC1=CC[C@H]2C[C@@H]1C2(C)C | inactive
50 | C/C=C(C)/C=C/C=C(C)C | inactive
51 | C=C1CC[C@H](O)CC1=C/C=C1\CCC[C@]2(C)[C@@H]([C@H](C)/C=C/[C@H](C)C(C)C)CC[C@@H]12 | inactive
52 | CCCCC(CC)C(=O)OCCOCCOCCOC(=O)C(CC)CCCC (stereo not drawn) | inactive
53 | C=C(C)C(=O)OCC(CC)(COC(=O)C(=C)C)COC(=O)C(=C)C | inactive
54 | Oc1ccc2ccccc2c1 | inactive
55 | C[C@@H]1O[C@@H](OC[C@H]2O[C@@H](Oc3c(-c4ccc(O)c(O)c4)oc4cc(O)cc(O)c4c3=O)[C@H](O)[C@@H](O)[C@@H]2O)[C@H](O)[C@H](O)[C@H]1O | inactive
56 | O=C(c1cc(O)c(O)c(O)c1)c1ccc(O)c(O)c1O | 34.3 µM (active)
57 | Oc1ccc(OCc2ccccc2)cc1 | inactive
58 | Nc1nc2ncc(CNc3ccc(C(=O)N[C@@H](CCC(=O)O)C(=O)O)cc3)nc2c(=O)[nH]1 | inactive
59 | Cc1cc(NS(=O)(=O)c2ccc(N)cc2)no1 | inactive
60 | O=C1O[C@H](CO)[C@@H](O)[C@H](O)[C@H]1O | inactive
61 | O=c1c(-c2ccc(O)cc2)coc2cc(O)ccc12 | inactive
62 | Oc1c(Cl)cc(Cl)c(Cl)c1Cl | inactive
63 | CCC(=O)O | inactive

Biological target: Aryl hydrocarbon receptor (Homo sapiens) (UniProt P35869)
Sequence (P35869 whole entry, looked up): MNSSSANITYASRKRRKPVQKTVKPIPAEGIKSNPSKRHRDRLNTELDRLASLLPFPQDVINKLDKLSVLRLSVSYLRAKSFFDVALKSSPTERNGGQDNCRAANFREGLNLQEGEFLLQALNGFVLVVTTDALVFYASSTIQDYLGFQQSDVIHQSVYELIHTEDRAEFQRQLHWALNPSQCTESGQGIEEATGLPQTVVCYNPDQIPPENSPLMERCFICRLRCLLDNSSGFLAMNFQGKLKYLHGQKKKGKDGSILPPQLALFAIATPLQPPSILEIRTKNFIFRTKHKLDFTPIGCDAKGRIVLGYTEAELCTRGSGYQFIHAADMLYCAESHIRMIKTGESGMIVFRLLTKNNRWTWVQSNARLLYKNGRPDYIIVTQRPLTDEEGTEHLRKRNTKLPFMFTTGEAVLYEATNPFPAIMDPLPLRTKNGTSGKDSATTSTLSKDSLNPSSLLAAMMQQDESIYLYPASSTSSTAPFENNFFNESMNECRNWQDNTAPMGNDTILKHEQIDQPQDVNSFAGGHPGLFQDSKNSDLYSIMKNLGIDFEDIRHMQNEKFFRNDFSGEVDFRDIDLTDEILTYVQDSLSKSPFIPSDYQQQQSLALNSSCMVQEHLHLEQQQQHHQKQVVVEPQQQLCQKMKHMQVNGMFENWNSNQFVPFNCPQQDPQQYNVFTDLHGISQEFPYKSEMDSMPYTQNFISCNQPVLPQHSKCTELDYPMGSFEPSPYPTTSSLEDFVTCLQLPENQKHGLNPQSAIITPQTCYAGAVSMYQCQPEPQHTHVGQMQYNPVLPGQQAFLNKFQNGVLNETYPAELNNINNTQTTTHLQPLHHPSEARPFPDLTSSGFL
Experiment: qHTS assay to identify small molecule that activate the aryl hydrocarbon receptor (AhR) signaling pathway (AID 743085); further: nearly all actives have a fitted effect of over 15% in size
Settings: HepG2 AhR-luc (HG2L7.5c1), luciferase, 24 h; series mostly up to 70.3 µM
Procedure, shortened: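 24 h compound exposure, 37C, HepG2-derived HG2L7.5c1 cells with DRE-responsive luciferase. Readouts: fluorescence viability, then luminescence at room temperature after 30 min.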

Row | SMILES | Potency
64 | CC1=C(/C=C/C(C)=C/C=C/C(C)=C/CO)C(C)(C)CCC1 | inactive
65 | OCC#CCO | inactive
66 | CCCCCC/C=C/CCCCCCCC(=O)O | inactive
67 | CCCCC/C=C\C/C=C\CCCCCCCC(=O)OC | inactive
68 | CCCCCCOC(C)=O | inactive
69 | S=c1nc[nH]c2nc[nH]c12 | inactive and 23.7 µM (active)
70 | OCC1CCCO1 (stereo not drawn) | inactive
71 | CCOC(=O)C1OC1c1ccccc1 (stereo not drawn) | inactive
72 | C=C(C)C(=O)OCCC[Si](OC)(OC)OC | inactive
73 | O=[N+]([O-])c1cc(N(CCO)CCO)ccc1NCCO | inactive
74 | C/C=C(C)/C=C/C=C(C)C | inactive
75 | C=C(C)C(=O)OCC(CC)(COC(=O)C(=C)C)COC(=O)C(=C)C | inactive
76 | C[C@@H]1O[C@@H](OC[C@H]2O[C@@H](Oc3c(-c4ccc(O)c(O)c4)oc4cc(O)cc(O)c4c3=O)[C@H](O)[C@@H](O)[C@@H]2O)[C@H](O)[C@H](O)[C@H]1O | inactive
77 | Oc1ccc(OCc2ccccc2)cc1 | inactive
78 | CCC(=O)O | inactive
